# Reference: PubChem BioAssay (EPA / NIEHS)
# The source made the active and inactive calls. How the source made its calls: active means hit-call score of the fitted dose curve at least 0.9, where 1 is the maximum; inactive means score below 0.9.
# Read-out: Alkaline Phosphatase, Placental (ALPP) gene, ALPP (gene 250)
# Assay: LTEA_HepaRG_ALPP: Life Technologies and Expression Analysis (LTEA) Assay for Alkaline Phosphatase, Placental (ALPP) gene using HepaRG (AID 2283468)
# Conditions: mRNA level, 48 h; actives raise or lower the signal
# Outline: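 Differentiated human HepaRG cells were plated and cultured 48 h, then exposed in duplicate for 48 h in serum-free induction medium to eight half-log concentrations from 100 uM in 0.5% DMSO. ALPP mRNA was measured by TaqMan qRT-PCR, normalized to ACTB, GAPDH, POLR2A.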
SMILES,outcome,AC50
CC1(C)C(=O)N(Br)C(=O)N1Br,inactive,
CC(=O)OCCC(C)C,inactive,
CC(=O)c1ccc2c(c1)[C@H](NC(=O)c1ccc(F)cc1)[C@@H](O)C(C)(C)O2,inactive,
O=C(CCCCCCCCc1cccnc1)N1CCC(C=C(c2ccccc2)c2ccccc2)CC1,,13.7 µM (active)
Cn1cnc([N+](=O)[O-])c1Sc1ncnc2nc[nH]c12,inactive,
C1=CCCC=CCCC=CCC1,inactive,
O=c1[nH]c2ccc(S(=O)CCN3CCC(Cc4ccc(F)cc4)CC3)cc2o1 (configuration not stated),,64.7 µM (active)
Cn1c(=O)c2c(ncn2C)n(C)c1=O,inactive,
O=C1OC(=O)C2C3C=CC(C3)C12 (configuration not stated),inactive,
CC(C)=CCCC(C)CCO (configuration not stated),inactive,
Cn1c(=O)cc(Oc2ccc(F)cc2F)c2cnc(NCC(C)(C)O)nc21,,20.7 µM (active)
CC(C)CC(C)(O)C#CC(C)(O)CC(C)C (configuration not stated),inactive,
Clc1nc(Cl)c(Cl)c(Cl)c1Cl,inactive,
COC(=O)c1c(Cl)c(Cl)c(C(=O)OC)c(Cl)c1Cl,inactive,
CCn1nc(Cc2ccccc2)cc1C1CCN(C[C@H]2C[C@H](N(C)[C@@H](C(=O)O)C(C)C)C[C@@H]2c2cccc(F)c2)CC1,,23.8 µM (active)
CCC(C)(C)C(=O)O[C@H]1C[C@@H](C)C=C2C=C[C@H](C)[C@H](CC[C@@H]3C[C@@H](O)CC(=O)O3)[C@H]21,inactive,
CCCC(=O)OCC,inactive,
CC(C)CCCCCCOC(=O)c1ccc(C(=O)OCCCCCCC(C)C)c(C(=O)OCCCCCCC(C)C)c1,inactive,
C[C@](N)(Cc1ccc(O)c(O)c1)C(=O)O,inactive,
COc1ccc(-n2nc(C(F)F)cc2-c2ccc(S(C)=O)cc2)cc1 (configuration not stated),inactive,
CCOCCO,inactive,
O=C(NS(=O)(=O)/C=C/c1ccccc1)c1ccc(F)cc1Cl,inactive,
CCCCCCCCCCCCCCCO,inactive,
CCOC(=O)COc1ccc2c(c1)CC(NCC(O)c1cccc(Cl)c1)CC2 (configuration not stated),,16 µM (active)
CCCCCCCCO,inactive,
CC(C)c1cccc(C(C)C)c1N1C(=O)c2ccc(O)cc2C1=O,,91.6 µM (active)
CNCc1ccc(NC(=O)c2c[nH]c3c2C(=O)CCC3)cc1,inactive,
CN(C)c1ccc(N=NS(=O)(=O)O)cc1,inactive,
O=C(O)CCN(C1(C(=O)NO)CCCC1)S(=O)(=O)c1ccc(Oc2ccc(F)cc2)cc1,inactive,

# Read-out: Bcl-2 (BAD) gene, BAD (gene 572)
# Assay: LTEA_HepaRG_BAD: Life Technologies and Expression Analysis (LTEA) Assay for Bcl-2 (BAD) gene using HepaRG (AID 2283469)
# Conditions: mRNA level, 48 h; actives raise or lower the signal
# Outline: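 Read-out: qRT-PCR of BAD mRNA, normalized to three housekeeping genes. Human HepaRG cultures got 48 h chemical exposure in 0.5% DMSO, duplicate eight-point half-log series topping at 100 uM. Gain or loss of signal fitted versus DMSO vehicle.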
row,SMILES,outcome
1,CC1(C)C(=O)N(Br)C(=O)N1Br,inactive
2,CC(=O)c1ccc2c(c1)[C@H](NC(=O)c1ccc(F)cc1)[C@@H](O)C(C)(C)O2,inactive
3,Cn1cnc([N+](=O)[O-])c1Sc1ncnc2nc[nH]c12,inactive
4,O=c1[nH]c2ccc(S(=O)CCN3CCC(Cc4ccc(F)cc4)CC3)cc2o1 (configuration not stated),inactive
5,O=C1OC(=O)C2C3C=CC(C3)C12 (configuration not stated),inactive
6,CC(C)CC(C)(O)C#CC(C)(O)CC(C)C (configuration not stated),inactive
7,Clc1nc(Cl)c(Cl)c(Cl)c1Cl,inactive
8,COC(=O)c1c(Cl)c(Cl)c(C(=O)OC)c(Cl)c1Cl,inactive
9,CCn1nc(Cc2ccccc2)cc1C1CCN(C[C@H]2C[C@H](N(C)[C@@H](C(=O)O)C(C)C)C[C@@H]2c2cccc(F)c2)CC1,inactive
10,CCCC(=O)OCC,inactive
11,C[C@](N)(Cc1ccc(O)c(O)c1)C(=O)O,inactive
12,O=C(NS(=O)(=O)/C=C/c1ccccc1)c1ccc(F)cc1Cl,inactive
13,CC(C)c1cccc(C(C)C)c1N1C(=O)c2ccc(O)cc2C1=O,inactive
14,CNCc1ccc(NC(=O)c2c[nH]c3c2C(=O)CCC3)cc1,inactive
15,CN(C)c1ccc(N=NS(=O)(=O)O)cc1,inactive

# Read-out: Bcl-2 (BAX) gene, BAX (gene 581)
# Assay: LTEA_HepaRG_BAX: Life Technologies and Expression Analysis (LTEA) Assay for Bcl-2 (BAX) gene using HepaRG (AID 2283470)
# Conditions: mRNA level, 48 h; actives raise or lower the signal
# Outline: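 Cells were thawed, plated for 48 h, moved to serum-free induction medium and dosed for 48 h (highest concentration 100 uM, half-log steps, 0.5% DMSO). Total RNA was then analysed for BAX expression by qRT-PCR.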
SMILES,outcome,AC50
CC1(C)C(=O)N(Br)C(=O)N1Br,inactive,
CC(=O)OCCC(C)C,inactive,
CC(=O)c1ccc2c(c1)[C@H](NC(=O)c1ccc(F)cc1)[C@@H](O)C(C)(C)O2,inactive,
O=C(CCCCCCCCc1cccnc1)N1CCC(C=C(c2ccccc2)c2ccccc2)CC1,,30.9 µM (active)
Cn1cnc([N+](=O)[O-])c1Sc1ncnc2nc[nH]c12,,8.77 µM (active)
C1=CCCC=CCCC=CCC1,inactive,
O=c1[nH]c2ccc(S(=O)CCN3CCC(Cc4ccc(F)cc4)CC3)cc2o1 (configuration not stated),inactive,
Cn1c(=O)c2c(ncn2C)n(C)c1=O,inactive,
O=C1OC(=O)C2C3C=CC(C3)C12 (configuration not stated),inactive,
CC(C)=CCCC(C)CCO (configuration not stated),inactive,
Cn1c(=O)cc(Oc2ccc(F)cc2F)c2cnc(NCC(C)(C)O)nc21,inactive,
CC(C)CC(C)(O)C#CC(C)(O)CC(C)C (configuration not stated),inactive,
Clc1nc(Cl)c(Cl)c(Cl)c1Cl,inactive,
COC(=O)c1c(Cl)c(Cl)c(C(=O)OC)c(Cl)c1Cl,inactive,
CCn1nc(Cc2ccccc2)cc1C1CCN(C[C@H]2C[C@H](N(C)[C@@H](C(=O)O)C(C)C)C[C@@H]2c2cccc(F)c2)CC1,inactive,
CCC(C)(C)C(=O)O[C@H]1C[C@@H](C)C=C2C=C[C@H](C)[C@H](CC[C@@H]3C[C@@H](O)CC(=O)O3)[C@H]21,inactive,
CCCC(=O)OCC,inactive,
CC(C)CCCCCCOC(=O)c1ccc(C(=O)OCCCCCCC(C)C)c(C(=O)OCCCCCCC(C)C)c1,inactive,
C[C@](N)(Cc1ccc(O)c(O)c1)C(=O)O,inactive,
COc1ccc(-n2nc(C(F)F)cc2-c2ccc(S(C)=O)cc2)cc1 (configuration not stated),inactive,
CCOCCO,inactive,
O=C(NS(=O)(=O)/C=C/c1ccccc1)c1ccc(F)cc1Cl,inactive,
CCOC(=O)COc1ccc2c(c1)CC(NCC(O)c1cccc(Cl)c1)CC2 (configuration not stated),inactive,
CCCCCCCCO,inactive,
CC(C)c1cccc(C(C)C)c1N1C(=O)c2ccc(O)cc2C1=O,,50 µM (active)
CNCc1ccc(NC(=O)c2c[nH]c3c2C(=O)CCC3)cc1,inactive,
CN(C)c1ccc(N=NS(=O)(=O)O)cc1,inactive,
O=C(O)CCN(C1(C(=O)NO)CCCC1)S(=O)(=O)c1ccc(Oc2ccc(F)cc2)cc1,inactive,
